Measurements reported in PubChem BioAssay AID1159580 (chemical genetic matrix, 2015).
Where “and” joins values, the source holds several entries; their conditions need not be identical. Equal values may be shown once. In all, about 5,500 compounds went through this assay and about 2,000 (36%) were called active. About 18% were inconclusive and are not listed. Rule as the data show it: active = normalized growth mostly below about 0.91 (no sharp cut-off); inconclusive = no clear call, values can overlap the other calls; inactive = mostly above about 0.92. Some of the results follow.

Test: chemical genetic growth profiling, strain panel (AID 1159580);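 also: tested at 20 µM; growth read once vehicle control cultures reached saturation at 30 °C; 1 = growth at the plate median or of vehicle wells; lower values mean less growth of the strain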
Conditions: growth OD

Measured: normalized growth

CNCCCC12CCC(c3ccccc31)c1ccccc12
inactive: S. cerevisiae deletion strains, locus YJR075W, strain HOC1, active compounds read low 0.991 and 0.989 | S. cerevisiae deletion strains, locus YKL009W, strain mrt4, active compounds read low 0.978 | S. cerevisiae deletion strains, locus YKL068W, active compounds read low 0.983 | S. cerevisiae deletion strains, locus YKL085W, strain MDH1 (second series), active compounds read low 0.982 | S. cerevisiae deletion strains, locus YKL085W, strain MDH1, active compounds read low 0.982 | S. cerevisiae deletion strains, locus YKL160W, strain elf1, active compounds read low 0.968 | S. cerevisiae deletion strains, locus YKR001C, strain vps1, active compounds read low 1.02 | S. cerevisiae deletion strains, locus YKR026C, strain gcn3, active compounds read low 0.979 | S. cerevisiae deletion strains, locus YKR091W, strain srl3, active compounds read low 0.973 | S. cerevisiae deletion strains, locus YLL001W, strain dnm1, active compounds read low 1.01 | S. cerevisiae deletion strains, locus YLL026W, active compounds read low 0.97 | S. cerevisiae deletion strains, locus YLL041C, strain sdh2, active compounds read low 0.98 | S. cerevisiae deletion strains, locus YLR027C, strain aat2, active compounds read low 0.964 | S. cerevisiae deletion strains, locus YLR039C, strain RIC1, active compounds read low 1.29 | S. cerevisiae deletion strains, locus YLR058C, strain SHM2, active compounds read low 0.984 | S. cerevisiae deletion strains, locus YLR102C, strain apc9, active compounds read low 0.992 | S. cerevisiae deletion strains, locus YLR113W, strain HOG1, active compounds read low 1.01 | S. cerevisiae deletion strains, locus YLR221C, strain rsa3, active compounds read low 0.998 | S. cerevisiae deletion strains, locus YLR258W, strain gsy2, active compounds read low 0.974 | S. cerevisiae deletion strains, locus YLR262C, strain YPT6 (second series), active compounds read low 0.937 | S. cerevisiae deletion strains, locus YLR262C, strain YPT6, active compounds read low 1.32 | S. cerevisiae deletion strains, locus YLR268W, strain sec22, active compounds read low 0.975 | S. cerevisiae deletion strains, locus YLR320W, strain mms22, active compounds read low 0.992 | S. cerevisiae deletion strains, locus YLR330W, strain CHS5, active compounds read low 0.993 | S. cerevisiae deletion strains, locus YLR342W, strain FKS1 (second series), active compounds read low 0.944 | S. cerevisiae deletion strains, locus YLR342W, strain FKS1, active compounds read low 0.954 | S. cerevisiae deletion strains, locus YLR357W, strain rsc2, active compounds read low 0.968 | S. cerevisiae deletion strains, locus YLR370C, strain arc18, active compounds read low 0.98 | S. cerevisiae deletion strains, locus YLR371W, strain rom2, active compounds read low 0.963 | S. cerevisiae deletion strains, locus YLR384C, strain iki3, active compounds read low 0.989 | S. cerevisiae deletion strains, locus YLR418C, strain cdc73, active compounds read low 0.857 | S. cerevisiae deletion strains, locus YML016C, strain PPZ1, active compounds read low 0.986 | S. cerevisiae deletion strains, locus YML032C, strain rad52, active compounds read low 0.963 | S. cerevisiae deletion strains, locus YML120C, strain ndi1, active compounds read low 0.976 | S. cerevisiae deletion strains, locus YML124C, strain tub3, active compounds read low 0.995 | S. cerevisiae deletion strains, locus YMR058W, strain fet3, active compounds read low 0.952 | S. cerevisiae deletion strains, locus YMR078C, strain ctf18, active compounds read low 0.984 | S. cerevisiae deletion strains, locus YMR125W, strain sto1, active compounds read low 0.939 | S. cerevisiae deletion strains, locus YMR129W, active compounds read low 0.979 | S. cerevisiae deletion strains, locus YMR205C, strain PFK2, active compounds read low 0.999 | S. cerevisiae deletion strains, locus YMR223W, strain ubp8, active compounds read low 0.951 | S. cerevisiae deletion strains, locus YMR231W, strain pep5, active compounds read low 0.985 | S. cerevisiae deletion strains, locus YMR263W, strain SAP30, active compounds read low 0.992 and 1 | S. cerevisiae deletion strains, locus YMR307W, strain GAS1, active compounds read low 0.979 | S. cerevisiae deletion strains, locus YNL067W, strain RPL9B, active compounds read low 1 | S. cerevisiae deletion strains, locus YNL071W, strain lat1, active compounds read low 0.986 | S. cerevisiae deletion strains, locus YNL128W, strain TEP1, active compounds read low 1.03 | S. cerevisiae deletion strains, locus YNL153C, strain GIM3, active compounds read low 1 | S. cerevisiae deletion strains, locus YNL175C, strain NOP13, active compounds read low 1.02 | S. cerevisiae deletion strains, locus YNL183C, strain NPR1, active compounds read low 0.949 | S. cerevisiae deletion strains, locus YNL197C, strain WHI3, active compounds read low 1.03 | S. cerevisiae deletion strains, locus YNL209W, strain ssb2, active compounds read low 0.967 | S. cerevisiae deletion strains, locus YNL224C, strain SQS1, active compounds read low 1.01 | S. cerevisiae deletion strains, locus YNL233W, strain BNI4, active compounds read low 0.954 | S. cerevisiae deletion strains, locus YNL248C, strain rpa49, active compounds read low 0.932 | S. cerevisiae deletion strains, locus YNL250W, strain rad50, active compounds read low 0.982 | S. cerevisiae deletion strains, locus YNL271C, strain bni1, active compounds read low 0.993 | S. cerevisiae deletion strains, locus YNL298W, strain CLA4, active compounds read low 0.967 | S. cerevisiae deletion strains, locus YNL307C, strain MCK1, active compounds read low 0.978 | S. cerevisiae deletion strains, locus YNL322C, strain KRE1 (second series), active compounds read low 0.976 | S. cerevisiae deletion strains, locus YNR049C, strain mso1, active compounds read low 0.971 | S. cerevisiae deletion strains, locus YNR052C, strain pop2, active compounds read low 0.962 | S. cerevisiae deletion strains, locus YOL012C, strain htz1 0.584 | S. cerevisiae deletion strains, locus YOL147C, strain pex11, active compounds read low 0.987 | S. cerevisiae deletion strains, locus YOR001W, strain rrp6, active compounds read low 0.992 | S. cerevisiae deletion strains, locus YOR061W, strain CKA2, active compounds read low 0.991 | S. cerevisiae deletion strains, locus YOR069W, strain VPS5, active compounds read low 0.993 | S. cerevisiae deletion strains, locus YOR070C, strain gyp1, active compounds read low 0.983 | S. cerevisiae deletion strains, locus YOR080W, strain dia2, active compounds read low 0.951 | S. cerevisiae deletion strains, locus YOR083W, strain WHI5 (second series), active compounds read low 0.999 | S. cerevisiae deletion strains, locus YOR083W, strain WHI5, active compounds read low 0.913 | S. cerevisiae deletion strains, locus YOR106W, strain vam3, active compounds read low 0.95 | S. cerevisiae deletion strains, locus YOR136W, strain idh2, active compounds read low 0.99 | S. cerevisiae deletion strains, locus YOR144C, strain elg1, active compounds read low 0.997 | S. cerevisiae deletion strains, locus YOR184W, strain ser1, active compounds read low 1.02 | S. cerevisiae deletion strains, locus YOR231W, strain MKK1, active compounds read low 1.02 | S. cerevisiae deletion strains, locus YOR265W, strain rbl2, active compounds read low 0.983 | S. cerevisiae deletion strains, locus YOR270C, strain vph1, active compounds read low 0.927 | S. cerevisiae deletion strains, locus YOR290C, strain snf2, active compounds read low 0.94 | S. cerevisiae deletion strains, locus YOR316C, strain cot1, active compounds read low 0.991 | S. cerevisiae deletion strains, locus YPL051W, strain arl3, active compounds read low 0.938 | S. cerevisiae deletion strains, locus YPL055C, strain LGE1, active compounds read low 0.982 | S. cerevisiae deletion strains, locus YPL078C, strain atp4, active compounds read low 0.967 | S. cerevisiae deletion strains, locus YPL106C, strain sse1, active compounds read low 0.975 | S. cerevisiae deletion strains, locus YPL240C, strain hsp82, active compounds read low 0.984 | S. cerevisiae deletion strains, locus YPL241C, strain CIN2, active compounds read low 0.991 and 0.996 | S. cerevisiae deletion strains, locus YPL256C, strain CLN2, active compounds read low 0.995 | S. cerevisiae deletion strains, locus YPR119W, strain clb2, active compounds read low 0.992 | S. cerevisiae deletion strains, locus YPR141C, strain kar3, active compounds read low 0.979 | S. cerevisiae deletion strains, locus YPR163C, strain tif3, active compounds read low 0.994 | S. cerevisiae deletion strains, locus YPR167C, strain met16, active compounds read low 0.996 | S. cerevisiae deletion strains, strain wtn01, active compounds read low 0.964 | S. cerevisiae strains, strain wild type, active compounds read low 0.993
